Screening data deposited in PubChem by several laboratories.
Rows were chosen to be rich in hits. Some 27% of all compounds tested hit in one or more screens of this group.
CYP2C19 inh: human CYP2C19 inhibition | CYP2C19 Supersomes, luciferin-H EGE luminescence, 30 min | P33261 | AID 778 | actives 21% (n = 96,000) | inhibition, % at 5 µM;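 active means CYP2C19 inhibition above a set limit at 5 µM in the primary screen, cut at about 50% in these data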;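 further: plate controls were negative control wells for no effect and 2.5 mM tranylcypromine positive control for full effect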
Cav32 inh: blocks human Cav3.2 T-type calcium channel | actives 4% (n = 100,000) | O95180 | B-score at 10 µM | AID 449739 | Cav3.2-expressing cells, Fluo-4 calcium fluorescence FDSS; stronger effect = lower value;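 active means single-dose well whose peak fluorescence ratio is a statistical outlier from its plate by either plate-standardised score or position-corrected B-score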
CYP2C9 inhib: human CYP2C9 inhibition; P11712; CYP2C9 Supersomes, luciferin-H conversion, luminescence; inhibition, % at 5 µM; actives 20% (n = 96,000); AID 777;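 active means blocking of liver enzyme CYP2C9 beyond about 50% at 5 µM, limit read from the data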
Target sequence (P11712 whole entry, looked up): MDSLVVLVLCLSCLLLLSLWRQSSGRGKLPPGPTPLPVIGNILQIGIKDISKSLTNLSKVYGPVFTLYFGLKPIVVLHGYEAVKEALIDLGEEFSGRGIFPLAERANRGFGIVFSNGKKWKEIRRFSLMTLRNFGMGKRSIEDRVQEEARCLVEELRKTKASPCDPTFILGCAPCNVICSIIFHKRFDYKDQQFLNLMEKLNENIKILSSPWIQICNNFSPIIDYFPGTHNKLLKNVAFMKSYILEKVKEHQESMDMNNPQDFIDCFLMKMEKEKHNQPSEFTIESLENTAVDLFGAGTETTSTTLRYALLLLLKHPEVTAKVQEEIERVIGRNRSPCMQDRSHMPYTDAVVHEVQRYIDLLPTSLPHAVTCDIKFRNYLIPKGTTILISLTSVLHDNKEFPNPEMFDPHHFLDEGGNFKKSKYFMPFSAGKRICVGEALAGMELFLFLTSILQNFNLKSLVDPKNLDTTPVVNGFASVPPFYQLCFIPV
CYP2C9 act: CYP2C9 (human) activation. actives 1.4% (n = 96,000). recombinant CYP2C9, luciferin-H conversion, luminescence; stronger effect = higher value; factor 1 = untreated enzyme, 0 = blocked. P11712. activation factor at 5 µM;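 active means activation factor of 2 or more for CYP2C9 at a 5 µM dose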;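 further: 0 = sulfaphenazole-blocked wells and 1 = vehicle-only wells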
CYP2C19 activ: cytochrome P450 2C19 (human) activation; P33261; recombinant CYP2C19, luciferin-H EGE luminescence; stronger effect = higher value; 0 = fully inhibited enzyme, 1 = untreated enzyme; activation factor at 5 µM; 96,000 tested, under 10 active; AID 1025;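 active means activation factor of at least 2 at 5 µM in the primary screen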;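 further: 0 = wells with 2.5 mM tranylcypromine and 1 = vehicle-only wells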
Active calls of the source: *; . = no result given.

SMILES	CYP2C19 inh	Cav32 inh	CYP2C9 inhib	CYP2C9 act	CYP2C19 activ
CCCNC(=O)c1c(N)n(-c2ccc3c(c2)OCO3)c2nc3ccccc3nc12	9	-1.5	7	0.9	0.9
Cc1oc(-c2ccc(Cl)cc2)nc1CN1CCC(C(=O)NCc2ccco2)CC1	-7	-2.9	-34	1.3	1.1
Cc1cc2c3c(c1C)C1(C(=O)N3C(C)(C)CC2C)C(C#N)=C(N)OC2=C1C(=O)CC(C)(C)C2 (stereo not drawn)	24	-0.17	34	0.7	0.8
O=C1c2ccccc2C(=O)N1Cc1nc2ccccc2c(=O)n1CCCn1ccnc1	88*	0.49	92*	0.1	0.1
COCCCn1c2nc3ccccc3nc2c2c(=O)n(Cc3ccc(Cl)cc3)cnc21	96*	0.0078	12	0.9	0
Cc1ccc(S(=O)(=O)n2ccc(-c3ccc(OCc4c(F)cccc4Cl)cc3)n2)cc1	.	-0.72	.	.	.
CCOc1ccc(-n2c(SCc3nc(-c4ccc(C)cc4)no3)nnc2-c2ccncc2)cc1	80*	-4.3*	80*	0.2	0.2
C=CCNS(=O)(=O)c1sccc1/C=N/O	60*	0.4	2	1	0.4
COc1ccc2[nH]c(=O)c(C(c3nnnn3C3CCCC3)N3CCN(Cc4ccc5c(c4)OCO5)CC3)cc2c1 (stereo not drawn)	-8	-1.5	84*	0.2	1.1
S=C(Nc1cccc(Cl)c1)NC1CCCCC1	27	-4.1*	-1	1	0.7
COc1ccc(N2CC(O)=C(c3n(C)c4ccccc4[n+]3C)C2=N)cc1	-13	0.54	-11	1.1	1.1
Cc1ccc(-n2nnnc2SCC(=O)c2cc(C)n(CC3CCCO3)c2C)cc1 (stereo not drawn)	42	-1.5	-13	1.1	0.6
COc1cccc(N2CCN(CC(=O)c3c[nH]c4ccc(OC)cc34)CC2C)c1 (stereo not drawn)	29	-1.6	50*	0.5	0.7
C=CCn1c(SCCOc2ccccc2)nnc1C(C)NC(=O)c1ccccc1 (stereo not drawn)	11	0.051	11	0.9	0.9
COc1ccc(N(C(=O)c2ccc(S(=O)(=O)N3CCOCC3)cc2)C2C=CS(=O)(=O)C2)cc1 (stereo not drawn)	5	1.2	-4	1	1
CCCSc1nnc2n(Cc3ccccc3)c(=O)c3c4c(sc3n12)CCC4	-20	.	-18	1.2	1.2
CCOC(=O)c1ccc(NC(=O)CN2CCc3ccccc3C2)cc1	44	-5.2*	34	0.7	0.6
COc1ccc(S(=O)(=O)N2CCN(CCC(=O)Nc3ccccc3F)CC2)cc1	87*	0.1	94*	0.1	0.1
O=C(c1ccc(Cn2c(=O)[nH]c3ccccc3c2=O)cc1)N1CCN(c2ccc(F)cc2)CC1	88*	-9*	62*	0.4	0.1
Cc1ccccc1-c1noc(-c2ccc(O)cc2)n1	59*	0.54	18	0.8	0.4
O=C(CNC(=O)c1ccc(Oc2ccccc2)cc1)OC1CCCCC1=O (stereo not drawn)	11	-0.79	12	0.9	0.9
O=c1oc2ccccc2cc1-c1nc2c(s1)CCCC2	20	.	39	0.6	0.8
Cn1c(SCC(=O)NCc2ccc3c(c2)OCO3)nnc1C1COc2ccccc2O1 (stereo not drawn)	28	0.46	34	0.7	0.7
Cc1ccc(-c2nnc(CSc3nnc(COc4cccc5ccccc45)n3-c3ccccc3)o2)cc1	30	.	59*	0.4	0.7
CC(CC(=O)O)CC(=O)Nc1ccc(S(N)(=O)=O)cc1 (stereo not drawn)	-16	-0.077	-14	1.1	1.2
SMILES	CYP2C19 inh	Cav32 inh	CYP2C9 inhib	CYP2C9 act	CYP2C19 activ
COc1ccc(N2C(=O)C3CCCN3C2c2cccc(Br)c2)cc1 (stereo not drawn)	46	-0.32	52*	0.5	0.5
COc1cccc(OCCCN2CCN(S(=O)(=O)c3ccc(NC(C)=O)cc3)CC2)c1	86*	-0.16	80*	0.2	0.1
N#CC1=C(SCc2ccccc2Cl)NC(=O)C(C(N)=O)C1 (stereo not drawn)	-5	0.02	-7	1.1	1.1
COc1cc2cc(C(c3nnnn3C3CCCC3)N3CCCCC3)c(=O)[nH]c2cc1OC (stereo not drawn)	13	0.1	38	0.6	0.9
CCSc1nc2c(c(=O)[nH]1)C(C(C)C)C(C#N)=C(N)O2 (stereo not drawn)	-24	1.8	12	0.9	1.2
Cn1c(=O)c2ncn(CC(=O)Nc3cccc(-c4nc5ccccc5s4)c3)c2n(C)c1=O	22	0.066	50*	0.5	0.8
COc1ccc(CCn2c(SCC(=O)Nc3cc(C)on3)nc3ccsc3c2=O)cc1OC	54*	.	60*	0.4	0.5
Cc1ccc2[nH]c3nc(SCCN4CCOCC4)nnc3c2c1	6	.	10	0.9	0.9
CCCC[C@H]1C2=C3[C@@H](CC(C(=O)OC)=C[C@@H](C(=O)OC)[C@H]3C(C)(C)C2=O)n2c(=O)n(-c3ccccc3)c(=O)n21	.	-0.44	.	.	.
CCN1CCN(CC(O)COc2ccc(Cl)cc2)CC1 (stereo not drawn)	9	-0.13	-32	1.3	0.9
O=C(c1ccc(C#CC2(O)CCCCC2)cc1)N1CCN(Cc2ccccc2)CC1	23	-6.1*	33	0.7	0.8
CC(NC(=O)CCC1COc2ccccc2O1)c1ccccc1 (stereo not drawn)	51*	1.3	7	0.9	0.5
O=C(CCCN1C(=O)c2ccccc2C1=O)Nc1sc2c(c1C(=O)NCc1ccco1)CCC2	65*	-1.7	96*	0	0.4
CCCNS(=O)(=O)c1ccc(OCC(=O)OC)cc1	53*	0.045	56*	0.4	0.5
Cc1cc(C)nc(N2CCCC(C(=O)Nc3nnc(C(C)C)s3)C2)n1 (stereo not drawn)	.	1.2	.	.	.
CCOC(=O)N1CCC(N(C(=O)Nc2ccc(Cl)c(Cl)c2)C(C)CC)CC1 (stereo not drawn)	89*	-3.2	84*	0.2	0.1
O=C(CSc1nc2ccsc2c(=O)n1NC(=O)c1ccccc1)NCc1ccco1	60*	0.046	64*	0.4	0.4
CN(C(=O)CSc1nc(-c2ccccc2)cn1N)C(c1ccccc1)c1ccccc1	24	-6.5*	76*	0.2	0.8
O=C(N/N=C/c1cccc(Oc2ccccc2)c1)c1ccccc1Br	30	-2.8	63*	0.4	0.7
c1ccc(CSc2nnc([C@@H]3CCCN3)o2)cc1	16	0.62	10	0.9	0.8
COc1ccc(NCC(=O)Nc2ccccc2C#N)cc1Cl	95*	0.68	59*	0.4	0.1
Cn1c(SCc2cc(=O)n3cc(Br)ccc3n2)nnc1C1COc2ccccc2O1 (stereo not drawn)	30	2.4	54*	0.5	0.7
CN(C)c1nc2n(c(=O)n1)C(C#N)CS2 (stereo not drawn)	.	-0.13	.	.	.
CSc1nc2ccc(S(=O)(=O)N3CCCCC3)cc2s1	41	-0.52	17	0.8	0.6
Cn1cc(NC(=O)c2cc(NC(=O)c3cc(NC=O)cn3C)cn2C)cc1C(=O)NCCC(=N)N	.	1.8	.	.	.
SMILES	CYP2C19 inh	Cav32 inh	CYP2C9 inhib	CYP2C9 act	CYP2C19 activ
O=C(CSc1nnc(CNC(=O)c2cccs2)o1)NC1CCCCC1	-16	0.21	-23	1.2	1.2
COc1nc(-c2ccccc2)ccc1-c1noc(-c2ccccc2F)n1	-10	-0.95	14	0.9	1.1
CCCCCCSc1cc(C)nc2ncnn12	66*	-0.25	38	0.6	0.3
COc1ccc(CCNC(=O)CCCn2c(SCC#N)nc3ccccc3c2=O)cc1OC	39	2.2	65*	0.4	0.6
Fc1ccccc1Cc1nnc2n1N=C(c1ccc(Cl)cc1)CS2	33	0.81	56*	0.4	0.7
CCCCOP(=O)(OCCCC)C1(NS(=O)(=O)c2ccccc2)C=CC(=O)c2ccccc21 (stereo not drawn)	47	-2.7	60*	0.4	0.5
O=c1sc2ccccc2n1CCCOc1ccccc1	47	-3.5	62*	0.4	0.5
